Our source for the growth inhibition values is PubChem BioAssay (NCI).

The panel holds about 79,000 compounds, 15% with a hit somewhere; the sample as a whole holds those more often. Values without a mark were called inactive. Activity calls are given as the source filed them. No stated cut-off is given here; in the data, active means growth inhibition above about 70%; inactive means the rest.

Assay [1] in a line: NCI Yeast Anticancer Drug Screen. Data for the rad50 strain (AID 155).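 Further: 0% = growth of vehicle-only cultures of the same strain.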 The conditions noted are these: S. cerevisiae rad50 strain growth inhibition; at 50.0 µM; hits give high values. The method, boiled down: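 DNA repair mutant yeast, compound exposure, growth read-out; inhibition is taken relative to vehicle.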
Assay [2] is described as follows: NCI Yeast Anticancer Drug Screen. Data for the mec2-1 strain (AID 157). Particulars: S. cerevisiae mec2-1 strain, at 50.0 µM, hits give high values. The method, boiled down:
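Yeast mec2-1 mutant treated with compound. Readout: growth inhibition vs vehicle controls.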

The nature of assay [3]: NCI Yeast Anticancer Drug Screen. Data for the sgs1 mgt1 strain (AID 161).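 Further: 0% = growth of cultures given vehicle only.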 Particulars: S. cerevisiae sgs1 mgt1 strain, at 50.0 µM, hits give high values. The method, boiled down:
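Inhibition of yeast growth, normalised to vehicle-treated controls, is reported for a strain bearing genetic alterations in DNA damage repair.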

A short description of assay [4]: NCI Yeast Anticancer Drug Screen. Data for the cln2 rad14 strain (AID 165).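 Further: 0% = growth equal to vehicle treated cultures.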 Particulars: S. cerevisiae cln2 rad14 strain, at 50.0 µM, hits give high values. The gist of the method: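 cln2 rad14 yeast strain; compound exposure; growth inhibition read vs vehicle controls.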
Assay [5] can be described thus: NCI Yeast Anticancer Drug Screen. Data for the bub3 strain (AID 167). The conditions noted are these: S. cerevisiae bub3 mutant strain, at 50.0 µM, hits give high values. The gist of the method: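 In this screen, a yeast mutant lacking normal mitotic checkpoint function is challenged with compound. Relative growth versus vehicle gives the inhibition value.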
The nature of assay [6]: NCI Yeast Anticancer Drug Screen. Data for the mlh1 rad18 strain (AID 175). Particulars: S. cerevisiae mlh1 rad18 strain growth inhibition; at 50.0 µM; hits give high values. The gist of the method: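 Yeast w/ defined DNA-repair lesions; compound exposure; growth vs vehicle controls → % inhibition.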

For `O=C1Oc2ccccc2C(=O)Oc2ccccc2C(=O)Oc2ccccc2C(=O)Oc2ccccc21`, the growth inhibition in assay [1] was -43.7%; in assay [2], -38.6%; in assay [3], -24.2%; in assay [4], -8.25%; in assay [5] it was -22.1%; in assay [6], -29.6%.

As for `O=C1CCCc2cc3c(cc21)CC1(C3)Cc2cc3c(cc2C1)C(=O)CCC3`, the growth inhibition in assay [1] is -8.8%; in assay [2], -7.25%; in assay [3], -5.8%; in assay [4] it was -10.3%; in assay [5] it was -11.2%; in assay [6], -9%.

With `CCC(=O)NCCc1ccccc1`, the growth inhibition in assay [1] is -16.2%; in assay [2], 29.6%; in assay [3], 14.3%; in assay [4], -13.1%; in assay [5], -5.8%; in assay [6] it was -10.4%.

On to `O=[N+]([O-])c1ccc(Sc2c3ccccc3nc3ccccc23)cn1`, for which the growth inhibition in assay [1] is 21.1%; in assay [2], 27.4%; in assay [3], -12.5%; in assay [4], 7.65%; in assay [5], -14.8%; in assay [6], -18.4%.

As for `Cc1[nH]n(C(=O)c2ccc(Cl)cc2)c(=O)c1/C=C1\C(O)=CC(=O)c2ccccc21`, the growth inhibition in assay [1] was 31.6%; in assay [2] it was -6.85%; in assay [3], 18.7%; in assay [4], -19.6%; in assay [5], 30.7%; in assay [6] it was 16.9%.

As to `N[N+]1(CCS(N)(=O)=O)CCOCC1`, the growth inhibition in assay [1] is -1.95%; in assay [2] it was -12.6%; in assay [3], -0.9%; in assay [4], -31.2%; in assay [5], -8.3%; in assay [6], 13.5%.

With `O=S(=O)(c1ccccc1)c1cccc2c1NCCC2`, the growth inhibition was 34.9% in assay [1]; -1.75% in assay [2]; 34.4% in assay [3]; 8.4% in assay [4]; 62.3% in assay [5]; 43.6% in assay [6].

With `O=S(=O)([O-])Sn1c(-c2ccccc2)c[n+]2ccccc12`, the growth inhibition in assay [1] is 11.8%; in assay [2] it was 5.55%; in assay [3], 13.9%; in assay [4], 14.2%; in assay [5] it was 12.1%; in assay [6], 10.8%.

`CS(=O)(=O)c1ccc2c(c1)-c1ccc([N+](=O)[O-])cc1C2=O`: the growth inhibition in assay [1] is 12.7%; in assay [2], 8.8%; in assay [3] it was 6.3%; in assay [4] it was 1.65%; in assay [5] it was -4%; in assay [6], -0.9%.

Turning to `Cn1c(=O)c2c3ccccc3c(C(=O)c3ccccc3)n2c2ccccc21`, the growth inhibition in assay [1] was 38.4%; in assay [2] it was 4.1%; in assay [3] it was 27.4%; in assay [4], 25.9%; in assay [5], -1.25%; in assay [6], 34.4%.

Take `COc1ccc(-c2c(C#N)c(-c3ccccc3)n(NS(=O)(=O)c3ccccc3)c(=O)c2C#N)cc1`: the growth inhibition is -0.05% in assay [1]; 40.7% in assay [2]; 30.4% in assay [3]; 8.45% in assay [4]; 32.6% in assay [5]; 42.1% in assay [6].

For the molecule `COC(=O)c1cc(C)n(C)c(=O)c1CNS(=O)(=O)c1ccc(C)cc1`, the growth inhibition in assay [1] was -1.25%; in assay [2], 6.45%; in assay [3], 0.85%; in assay [4] it was -6%; in assay [5] it was -2.8%; in assay [6] it was -12.3%.

Regarding `O=C(C(=Cn1c(=O)cc[nH]c1=S)C(=O)c1ccccc1)c1ccccc1`, the growth inhibition in assay [1] is -14.7%; in assay [2], -19.4%; in assay [3], -27.6%; in assay [4] it was 2.95%; in assay [5], -15.6%; in assay [6], -9.7%.

With `O=[N+]([O-])c1ccc(S(=O)c2ccc(Cl)cc2)c2c1no[n+]2[O-]` (stereo unspecified), the growth inhibition was 98.5% (active) in assay [1]; 99.4% (active) in assay [2]; 98.7% (active) in assay [3]; 32% in assay [4]; 76.1% (active) in assay [5]; 99.2% (active) in assay [6].

Turning to `CCN(CC)C(=S)SCCCS(=O)(=O)O`, the growth inhibition is 17.7% in assay [1]; -9.95% in assay [2]; 1.75% in assay [3]; 9.2% in assay [4]; 22.3% in assay [5]; 8.75% in assay [6].

Consider `C=C(CO)[C@H]1Oc2ccc(C(C)=O)cc2[C@@H]1O`, for which the growth inhibition was -16.1% in assay [1]; -10.1% in assay [2]; -24.6% in assay [3]; 6.85% in assay [4]; -10.7% in assay [5]; -12.5% in assay [6].

With `Cc1ccc(-c2c(C#N)c(-c3ccc([N+](=O)[O-])cc3)c(C#N)c(=O)n2NS(=O)(=O)c2ccccc2)cc1`, the growth inhibition in assay [1] was 23.1%; in assay [2] it was 16.8%; in assay [3] it was 24.5%; in assay [4], 27.4%; in assay [5], 14.6%; in assay [6], 0.8%.

Consider `O=[N+]([O-])c1ccccc1SSc1ccccc1[N+](=O)[O-]`, for which the growth inhibition was -20.4% in assay [1]; -15.6% in assay [2]; -36.5% in assay [3]; -1.85% in assay [4]; -46.4% in assay [5]; -18.6% in assay [6].

As to `COc1ccc2cc1Oc1ccc(cc1)CC1c3cc(c(OC)cc3CCN1C)Oc1c3c(cc4c1C(C2)N(C)CC4)OCO3` (stereo unspecified), the growth inhibition in assay [1] is 1.6%; in assay [2], -14.3%; in assay [3] it was -15.7%; in assay [4], 4.65%; in assay [5] it was 1.1%; in assay [6], 3.45%.

With `COc1ccc(C(O)S(=O)(=O)O)cc1` (stereo unspecified), the growth inhibition was -1.1% in assay [1]; -13.9% in assay [2]; -9.9% in assay [3]; -6.75% in assay [4]; -22.1% in assay [5]; 1.2% in assay [6].

In the case of `Cn1c(=O)c2c(ncn2-c2ccc(N)cn2)n(C)c1=O`, the growth inhibition in assay [1] is -7.1%; in assay [2], -4.55%; in assay [3], -7.15%; in assay [4] it was 9.45%; in assay [5], 11.2%; in assay [6], 4.1%.
